{"source": "PubChem BioAssay AID1259415", "about": "(National Center for Advancing Translational Sciences (NCATS), 2018)", "note": "Screen size: about 410,000 compounds; about 18,000 (4.4%) were called active. Another 7% or so got no clear call; they are omitted. The list comes from a sample in which actives are over-represented; it also holds similar structures and randomly drawn compounds. Unmarked numbers belong to inactive results. Rule as the data show it: active = activity change below about -60%; inconclusive = no clear call, values can overlap the other calls; inactive = above about -39%. % is scaled to controls: 0 for no effect and ±100 for the full control effect.", "data": [{"experiment": "qHTS Assay for inhibitors of the human cytomegalovirus (HCMV)", "conditions": "HFF cells, HCMV-luciferase reporter, 72 h; at 57.5 µM; hits give low values", "method_in_brief": "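Inhibition of viral replication was scored as loss of reporter luminescence in HFFs infected with HCMV-luciferase (MOI 1 PFU/cell) for 72 h; compounds tested at 2 doses, normalized to buffer and Salinomycin controls.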", "values": [{"smiles": "Fc1ccccc1OCCCCn1cncn1", "activity change, negative = inhibition": "-9.84%"}, {"smiles": "COc1ccc2cc(-c3nc(Cl)c4c5c(sc4n3)CC(C)CC5)c(=O)oc2c1", "note": "(configuration not stated)", "activity change, negative = inhibition": "-12.7%"}, {"smiles": "Cc1[nH]c2ccccc2c1C(c1ccccc1)c1cccs1", "note": "(configuration not stated)", "activity change, negative = inhibition": "-20.6%"}, {"smiles": "CN(C)Cc1c(C(=O)N/N=C/c2ccccc2OCc2ccc(F)cc2)nnn1-c1nonc1N", "activity change, negative = inhibition": "-6.09%"}, {"smiles": "CCN(CC)c1ccc(C(=O)NNC(=O)CCc2nc3ccccc3c(=O)[nH]2)cc1", "activity change, negative = inhibition": "-64.9% (active)"}, {"smiles": "COc1ccc2c(c1)c(=O)c(C(=O)c1ccccc1)cn2CC(=O)Nc1ccc2c(c1)OCCO2", "activity change, negative = inhibition": "-4.48%"}, {"smiles": "O=C(CSC1c2ccccc2-c2ccccc21)N/N=C/c1ccccc1", "activity change, negative = inhibition": "35.4%"}, {"smiles": "COc1cccc(NC(=O)COc2cccnc2[N+](=O)[O-])c1", "activity change, negative = inhibition": "9.93%"}, {"smiles": "COC1=C[C@@H]2[C@@H]3Cc4ccc(OC)c(O)c4[C@]2(CCN3C)CC1=O", "activity change, negative = inhibition": "-68% (active)"}, {"smiles": "CCOC(=O)C1CCN(c2ncnc3c2c(-c2ccccc2)cn3-c2cccc(C)c2)CC1", "activity change, negative = inhibition": "-35.2%"}, {"smiles": "Cc1cc(N=CC2=C(O)CCCC2=O)no1", "activity change, negative = inhibition": "2.05%"}, {"smiles": "CCCCN(C)c1nnc(NC(=O)Nc2ccc(Br)c(C)c2)s1", "activity change, negative = inhibition": "-4.35%"}, {"smiles": "CCCc1c(-c2ccccc2F)ncn1Cc1ccccc1OC", "activity change, negative = inhibition": "-31.6%"}, {"smiles": "O=C(Nc1ccc(Oc2ccccc2)cc1)C1CCN(S(=O)(=O)c2ccc(Cl)cc2)CC1", "activity change, negative = inhibition": "-10.9%"}, {"smiles": "Cc1cc(C)c(C)c(S(=O)(=O)Nc2cccnc2)c1C", "activity change, negative = inhibition": "-18.7%"}, {"smiles": "O=C(Nc1ccc(F)cc1)Nc1nnc([C@H]2C[C@H](O)[C@@H](CO)O2)s1", "activity change, negative = inhibition": "30.2%"}, {"smiles": "COc1ccc(S(=O)(=O)N2CCN(CC(=O)NCC3(N4CCOCC4)CCCCC3)CC2)cc1", "activity change, negative = inhibition": "-36.1%"}, {"smiles": "CCOCCc1nn2c(=O)cc(COC(=O)CNC(=O)c3ccc(C(C)(C)C)cc3)nc2s1", "activity change, negative = inhibition": "-3.83%"}, {"smiles": "CC(=O)c1ccc(NC(=O)C2CCN(S(=O)(=O)c3c(C)noc3/C=C/c3ccc(C)cc3)CC2)cc1", "activity change, negative = inhibition": "8.22%"}, {"smiles": "Cc1ccc(Cl)cc1N(C)C(=O)C1CCCN(c2ncnc3onc(-c4ccc(F)cc4)c23)C1", "note": "(configuration not stated)", "activity change, negative = inhibition": "-73.3% (active)"}, {"smiles": "Cc1ccc(C)c(S(=O)(=O)n2nc(C)c(S(=O)(=O)N3CCC(C)CC3)c2C)c1", "activity change, negative = inhibition": "-3.95%"}, {"smiles": "COc1ccc(/C=C/c2nc(C#N)c(NCc3ccc(F)cc3)o2)cc1OC", "activity change, negative = inhibition": "9.25%"}, {"smiles": "CC1CCCC(C)N1C(=O)CN1CCN(c2nc(-c3ccc(F)cc3)cs2)CC1", "note": "(configuration not stated)", "activity change, negative = inhibition": "-63.2% (active)"}, {"smiles": "CCOc1ccc(NC(=S)NC(=O)/C=C/c2ccc(OC)cc2)c([N+](=O)[O-])c1", "activity change, negative = inhibition": "40.2%"}, {"smiles": "CCOc1ccc(C(C(=O)NC2CCCC2)N(C(=O)c2snc(C(N)=O)c2N)C2CCCC2)cc1", "note": "(configuration not stated)", "activity change, negative = inhibition": "-24.5%"}, {"smiles": "Cc1ccccc1OCC(=O)Nc1ccc(N2CCN(C(=O)C(C)C)CC2)c(Cl)c1", "activity change, negative = inhibition": "1.1%"}, {"smiles": "Cc1csc2nc(COC(=O)c3ccc(NC(=O)COc4ccccc4F)cc3)cc(=O)n12", "activity change, negative = inhibition": "14.4%"}, {"smiles": "O=C(Nc1ccc(OC(F)(F)F)cc1)C1CCCN(S(=O)(=O)c2ccc(Br)s2)C1", "note": "(configuration not stated)", "activity change, negative = inhibition": "6.14%"}, {"smiles": "CCS(=O)(=O)N1CCc2cc(C(=O)NCc3ccc(OC)cc3)ccc21", "activity change, negative = inhibition": "21.8%"}, {"smiles": "CCOC(=O)c1cccc(NC(=O)Cn2cnc3nc4c(cc3c2=O)CCCC4)c1", "activity change, negative = inhibition": "4.14%"}, {"smiles": "C/C(=N\\Nc1ccc([N+](=O)[O-])cc1)c1ccc(-n2nncc2C(C)(C)C)cc1", "activity change, negative = inhibition": "-14.8%"}, {"smiles": "Fc1ccc(Cn2nnnc2C(c2cccs2)N2CCCCCC2)cc1", "note": "(configuration not stated)", "activity change, negative = inhibition": "-74.3% (active)"}, {"smiles": "Cc1ccc(CSc2nc3cccnc3n2Cc2ccc(C(=O)NC3CC3)cc2)cc1", "activity change, negative = inhibition": "112%"}, {"smiles": "N#C/C(=C(\\O)C(F)(F)F)c1nnc2n1CCCCC2", "activity change, negative = inhibition": "-0.374%"}, {"smiles": "COc1ccc(N2CCC(CNC(=S)Nc3c(C)cccc3C)C2)cc1", "note": "(configuration not stated)", "activity change, negative = inhibition": "0%"}, {"smiles": "COC(=O)[C@@]1(Cc2ccc(F)cc2)[C@H]2c3cc(C(=O)N(C)C)n(CCc4c[nH]c5ccc(OC)cc45)c3C[C@H]2CN1C(=O)c1ccccc1", "activity change, negative = inhibition": "-82.3% (active)"}, {"smiles": "COc1ccc(NC(=O)CC2COc3ccccc3O2)c(OC)c1", "note": "(configuration not stated)", "activity change, negative = inhibition": "9.76%"}, {"smiles": "Cc1ccc(Nc2c3c(nc4ccccc24)CCC3)cc1", "activity change, negative = inhibition": "-74.2% (active)"}, {"smiles": "COc1ccc(-n2ccnc(NCCc3ccc(Cl)cc3)c2=O)cc1OC", "activity change, negative = inhibition": "-27.6%"}, {"smiles": "COc1ccc(CCn2c(=N)c(C(=O)NCc3ccco3)cc3c(=O)n4cccc(C)c4nc32)cc1", "activity change, negative = inhibition": "-83.4% (active)"}, {"smiles": "Cc1ccc(Cn2c(=O)n(-c3ccc(C)cc3)c(=O)c3c2c2cc(C)ccc2n3C)cc1", "activity change, negative = inhibition": "5.49%"}, {"smiles": "COc1ccc(CC(=O)Nc2nc(-c3ccc(F)c(F)c3)cs2)cc1OC", "activity change, negative = inhibition": "-78.6% (active)"}, {"smiles": "O=C(c1n[nH]c2c1CCC2)N1CCCC(Nc2cccc(F)c2)C1", "note": "(configuration not stated)", "activity change, negative = inhibition": "9.79%"}, {"smiles": "CC[n+]1cc(C)ccc1/C=C/c1ccc(N(C)C)cc1", "activity change, negative = inhibition": "-99.4% (active)"}, {"smiles": "Cc1ccccc1OCCC(=O)Nc1c(C)n(C)n(-c2ccccc2)c1=O", "activity change, negative = inhibition": "-31.3%"}, {"smiles": "COc1ccc2nc3n(c(=O)c2c1)-c1ccc(Cl)cc1C(=O)NC3Cc1ccccc1", "note": "(configuration not stated)", "activity change, negative = inhibition": "-25.7%"}, {"smiles": "O=C(CCn1ccc2cc(S(=O)(=O)N3CCCC3)ccc21)NCc1cccc(Cl)c1", "activity change, negative = inhibition": "-10.7%"}, {"smiles": "Cc1ccccc1-c1cc(C(=O)NCc2cccs2)n(CC2CC(c3cccnc3)=NO2)n1", "note": "(configuration not stated)", "activity change, negative = inhibition": "-10.2%"}, {"smiles": "COc1cccc(CNS(=O)(=O)c2csc(C(N)=O)c2)c1", "activity change, negative = inhibition": "-30.1%"}, {"smiles": "COc1ccc2c(c1)C=C(C(=O)NCc1cc(Br)ccc1OC)CO2", "activity change, negative = inhibition": "-22.6%"}, {"smiles": "Cn1cnnc1Sc1ccc(CN2CCN(C3CCCC3)C(CCO)C2)o1", "note": "(configuration not stated)", "activity change, negative = inhibition": "-68.7% (active)"}, {"smiles": "COc1ccc(CCN2CC(C(=O)OCC(=O)NCc3ccccc3Cl)CC2=O)cc1OC", "note": "(configuration not stated)", "activity change, negative = inhibition": "16.6%"}, {"smiles": "CCOc1ccc(Br)cc1CSC(=N)N", "activity change, negative = inhibition": "-73.3% (active)"}, {"smiles": "CC1CCCN(S(=O)(=O)c2ccc3[nH]c(=O)cc(C(=O)NCCc4ccc(Cl)cc4)c3c2)C1", "note": "(configuration not stated)", "activity change, negative = inhibition": "-16.9%"}, {"smiles": "Cc1ccccc1OS(=O)(=O)c1cccc([N+](=O)[O-])c1", "activity change, negative = inhibition": "-19.5%"}, {"smiles": "O=C(CN1CCN(c2ccc(Cl)cc2)CC1)NCc1cccs1", "activity change, negative = inhibition": "-26.2%"}, {"smiles": "Cc1ccc(C)c(S(=O)(=O)c2nnn3c2nc(N2CCOCC2)c2sccc23)c1", "activity change, negative = inhibition": "28.6%"}]}]}
